# Results: publication PMC4336329 (PLoS ONE, 2015)
# About 14,000 (4.5%) of roughly 310,000 compounds showed an effect of 50% or more. The effect is printed as a negative number. The entries come from a sample that favours strong results as a whole.
# Molecular target: human ether-à-go-go-related gene (hERG) potassium channel (human, UniProt Q12809)
# Experiment: primary screen, population patch clamp on CHO cells stably expressing hERG; higher = less effect of the substance
# 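Further: peak tail current of the secondary pulse compared with the same well before compound.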
# human ether-à-go-go-related gene (hERG) potassium channel, sequence (Q12809 whole entry, looked up): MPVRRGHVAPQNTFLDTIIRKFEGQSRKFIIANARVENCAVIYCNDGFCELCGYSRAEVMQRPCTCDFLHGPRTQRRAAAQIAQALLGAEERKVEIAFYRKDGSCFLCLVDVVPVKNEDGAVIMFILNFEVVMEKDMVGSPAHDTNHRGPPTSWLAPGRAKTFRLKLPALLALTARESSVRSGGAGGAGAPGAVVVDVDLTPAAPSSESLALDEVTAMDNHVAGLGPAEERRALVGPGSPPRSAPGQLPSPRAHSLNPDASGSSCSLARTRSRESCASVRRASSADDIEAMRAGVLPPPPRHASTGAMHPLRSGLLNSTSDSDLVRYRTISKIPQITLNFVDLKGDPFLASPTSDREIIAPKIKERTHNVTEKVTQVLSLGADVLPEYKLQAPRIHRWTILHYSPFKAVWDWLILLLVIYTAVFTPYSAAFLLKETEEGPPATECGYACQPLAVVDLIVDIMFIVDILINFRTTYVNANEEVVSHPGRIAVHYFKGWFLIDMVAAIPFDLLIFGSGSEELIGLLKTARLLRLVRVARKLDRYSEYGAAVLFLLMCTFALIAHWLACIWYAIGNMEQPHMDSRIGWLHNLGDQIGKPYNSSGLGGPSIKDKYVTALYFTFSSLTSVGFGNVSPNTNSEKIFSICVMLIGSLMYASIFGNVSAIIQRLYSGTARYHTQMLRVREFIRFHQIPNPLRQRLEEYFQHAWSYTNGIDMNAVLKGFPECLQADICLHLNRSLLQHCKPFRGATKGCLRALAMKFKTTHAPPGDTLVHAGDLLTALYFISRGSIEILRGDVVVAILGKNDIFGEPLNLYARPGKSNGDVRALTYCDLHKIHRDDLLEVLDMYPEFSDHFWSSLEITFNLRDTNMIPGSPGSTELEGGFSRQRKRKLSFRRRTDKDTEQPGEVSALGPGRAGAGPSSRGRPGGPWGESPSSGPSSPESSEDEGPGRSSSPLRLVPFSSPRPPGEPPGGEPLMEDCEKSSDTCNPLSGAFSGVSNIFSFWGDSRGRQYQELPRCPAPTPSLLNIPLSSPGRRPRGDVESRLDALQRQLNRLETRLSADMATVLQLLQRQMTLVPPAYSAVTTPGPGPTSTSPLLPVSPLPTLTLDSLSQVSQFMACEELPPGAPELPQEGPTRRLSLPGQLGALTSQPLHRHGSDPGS
row,Structure (SMILES),"hERG current change (%, negative = inhibition) at 10uM [%]"
1,Cc1cc(C)c2nc(-n3nc(C)cc3N)cc(C)c2c1,20
2,CCn1c(=O)cc(SCC(=O)Nc2ccc(OC)c(OC)c2)c2ccccc21,-4.7
3,CCOC(=O)CN1C(=N)N(c2nc(NC(C)C)nc(NC(C)C)n2)CC1=O,-73.8
4,CN(C)c1ccnc2sc3c(=O)n(Cc4ccccc4)cnc3c12,-51
5,COc1ccc(C)cc1NC(=O)C(OC(=O)C1CC1)c1ccccc1 (stereo not drawn),-12
6,Cc1ccc(C)c(OCc2cc(C(=O)N3C[C@@H](C)O[C@@H](C)C3)no2)c1,4.95
7,CCOCc1[nH]c(=S)[nH]c(=O)c1Cc1ccc(OCC)cc1,9.49
8,Cc1nn(C(=O)c2ccco2)c(C)c1CN1C(=O)c2ccccc2C1=O,-12.2
9,O=C(CC1SC(N2CCCC2)=NC1=O)Nc1ccc(C(=O)N2CCCC(C(F)(F)F)C2)cc1 (stereo not drawn),18.8
10,OCCC1CN(C2CCN(c3ccccc3F)CC2)CCN1Cc1ccccc1 (stereo not drawn),-61.8
11,O=C(N[C@H]1CC1c1ccccc1)c1ccc([N+](=O)[O-])cc1 (stereo partly drawn),-6.56
12,CC1=Nc2ccc(Br)cc2C(c2ccccc2)N1CC(=O)O (stereo not drawn),33.7
13,CCN1CCC(CNCc2cn(-c3ccc(OC)cc3)nc2-c2ccccc2Cl)C1 (stereo not drawn),-9.43
14,CCOc1ccc(-c2cc(C)[n+](CCN3CCOCC3)c(-c3ccc(OCC)cc3)c2)cc1.[O-][Cl+3]([O-])([O-])[O-],-41.4
15,Cc1nn(C)c(C)c1S(=O)(=O)N(CC(=O)Nc1ccc2c(c1)OCO2)c1ccc(C(C)C)cc1,7.38
16,O=C(C1=C[C@H](C2CCCCC2)C[C@H](OCc2ccc(CO)cc2)O1)N1CCN(Cc2ccc3c(c2)OCO3)CC1,-18.3
17,CC(C)C[C@H]1CN=C(Nc2ccccc2)N1CC1CCCCC1,-45.7
18,COc1ccc(Nc2nc(-c3ccccc3)c3ccccc3n2)cc1,-5.22
19,COc1ccc(N2CCN(C(=O)CSc3nnnn3C3CC3)CC2)cc1,-13.6
20,Cc1nc2nc(NC(=O)c3ccco3)nn2c(C)c1Cl,-1.18
21,O=C(CCC(=O)N1CCOc2ccc(Cl)cc21)NCCN1CCOCC1,3.97

row,Structure (SMILES),"hERG current change (%, negative = inhibition) at 10uM [%]"
1,O=C(CCl)Oc1ccc2occ(C(=O)c3cccs3)c2c1,0.872
2,CCOC(=O)c1sc2nc(CSc3ccccc3)[nH]c(=O)c2c1C,3.8
3,CC1(C)Cc2c(sc(NC(=O)c3ccc(Br)o3)c2C#N)CO1,16.6
4,COc1cc(NC(=S)N2CCN(C/C=C/c3ccccc3)CC2)cc(OC)c1,-10.7
5,O=C(CC(c1ccccc1)c1ccccc1)N1CCN(c2ccccn2)CC1,-53.4
6,CCc1nc(C)c(C(=O)N2CCCC(C(=O)Nc3cccc(-c4cccc(C)c4)c3)C2)o1 (stereo not drawn),-42.5
7,CCN(CC)S(=O)(=O)c1cccc(C(=O)Nc2nncs2)c1,1.66
8,C=CCn1c(SCC(=O)Nc2cccc3ccccc23)nc(O)c(CC)c1=O,3.7
9,C[C@H]1COc2c(N3CCN(C)CC3)c(F)cc3c(=O)c(C(=O)O)cn1c23,11.2
10,COc1ccc(-c2cc(C(=O)N3CCN(S(=O)(=O)c4ccccc4)CC3)[nH]n2)cc1,8.23
11,O=C(Nc1cccc(S(=O)(=O)NC2=NCCC2)c1)c1ccc(=O)[nH]c1,10.7
12,N/C(Cc1ccc([N+](=O)[O-])cc1)=N\OC(=O)c1ccc([N+](=O)[O-])cc1,-57.6
13,CCN1CCc2c(C#N)c(N3CCOCC3)nc(N3CCOCC3)c2C1,5.21
14,CC1CN(C(=O)c2ccc(-c3cccc(C(F)(F)F)c3)o2)CC(C)O1 (stereo not drawn),-43.7
15,COc1ccc(CN2C3CCC2CC(NC(=O)c2cccc(F)c2)C3)cc1 (stereo not drawn),-75.2
16,COc1ccc(C(=O)N2CCCC(Nc3ccc(C)c(C)c3)C2)c(OC)n1 (stereo not drawn),-17.7
17,Cc1ccc(C(=O)c2ccc(N3CCN(C)CC3)c([N+](=O)[O-])c2)cc1,-68.8
18,CN(C)CCOC(=O)c1sc2ccccc2c1Cl.Cl,-29.4
19,Cc1cc(C(=O)N2CCN(Cc3ccccc3)CC2)ccc1[N+](=O)[O-],-32
20,COc1ccccc1CN1CCCC(N2CCN(c3ccc(F)cc3)CC2)C1 (stereo not drawn),-56.2
21,CCc1ccc(NC(=O)CN2CCc3ccccc3C2)cc1,-34.2

row,Structure (SMILES),"hERG current change (%, negative = inhibition) at 10uM [%]"
1,CC1(c2nnc(-c3cccc(Cl)c3)o2)CC(c2ccc(F)cc2)=NO1 (stereo not drawn),-8.47
2,Cc1nnsc1C(=O)NNc1ccc(C(C)(C)C)cc1,14.1
3,CCN1C(=O)/C(=C/C=C2\N(CC)c3cc(S(=O)(=O)N(C)C)ccc3N2c2ccccc2)SC1=S,0.17
4,O=[N+]([O-])c1ccc(S(=O)(=O)N2CCC3(CC2)OCCN3S(=O)(=O)c2cccs2)cc1,-50.4
5,Cc1cc(C(=O)N/N=C/c2ccc([N+](=O)[O-])o2)c(C)o1,-7.72
6,Cc1ccccc1N(CC(=O)NC1CCCC1)C(=O)CS(=O)CC(=O)Nc1ccc2c(c1)OCO2 (stereo not drawn),-8.74
7,CN1C[C@@H]2C(c3ccc(C(F)(F)F)cc3)C3(c4cccnc4)CC2(C3)[C@H]1c1ccccc1 (stereo partly drawn),-60
8,O=C(Nc1ccc2c(c1)OCCO2)c1ccc(S(=O)(=O)N2CCCCC2)cc1,4.38
9,CCOC(=O)CNC(=O)c1sc(NC(=O)c2cccc(F)c2)nc1C,-0.522
10,CC1CCN(c2ccc3nnc(CCC(=O)N4CCCCC4)n3n2)CC1,-3.14
11,Cc1c(Br)c([N+](=O)[O-])nn1CC(=O)N1CCN(C23CC4CC(CC(C4)C2)C3)CC1,-38.1
12,CN(c1ccc(OCC(=O)N2CCN(C/C=C/c3ccccc3)CC2)cc1)S(=O)(=O)c1cccs1.Cl,-30.6
13,CN(C(=O)COc1cc(=O)n(C)c2ccccc12)c1ccc(Cl)cc1,-29.2
14,Cc1cccc(C)c1NC(=O)c1ccc(CN2CCc3ccccc3C2)cc1,4.57
15,COc1ccc(/C=C(/NC(=O)c2ccco2)C(=O)NCCc2ccccc2)cc1,-52.6
16,CC(C)C[C@H]1C(=O)N2CCC[C@H]2[C@]2(O)O[C@](NC(=O)C3C=C4c5cccc6[nH]c(Br)c(c56)C[C@H]4N(C)C3)(C(C)C)C(=O)N12.CS(=O)(=O)O (stereo partly drawn),20.4
17,Cc1ccccc1N1CCN(C(=O)c2ccccc2NC(=O)c2ccccc2C(=O)O)CC1,6.78
18,CCOC(=O)Cn1c(=O)n(Cc2ccco2)c(=O)c2ccc(C(=O)NC3CCCC3)cc21,-18.9
19,O=S(=O)(Nc1cccnc1Cl)c1ccc2c(c1)OCCO2,15.4
20,Cc1ccc(NCCC(=O)c2ccc(Br)cc2)cc1,0.444
21,Cc1ccc(C2C=C(c3ccccc3)Nc3ncnn32)cc1 (stereo not drawn),-64.7

row,Structure (SMILES),"hERG current change (%, negative = inhibition) at 10uM [%]"
1,CCCn1c(SCC(=O)Nc2ccccc2OC)nnc1-c1ccco1,-68.5
2,Cc1cccc(N(CC(=O)NCCC2=CCCCC2)S(C)(=O)=O)c1C,-22.8
3,Cc1nnc(N/N=C/C2CC=CCC2)[nH]c1=O (stereo not drawn),7.06
4,N#Cc1ccc(NCC(=O)N2CCN(S(=O)(=O)c3ccccc3)CC2)cc1,-70.2
5,CC(=O)c1c(O)cc(C)oc1=O,25.5
6,O=C(CSc1nnc(CNC(=O)c2ccccc2)o1)NCc1ccco1,-0.224
7,O=C(O)C1C2CCC(C2)C1C(=O)NCc1ccccn1 (stereo not drawn),16.1
8,Cc1ccc(C(=O)NCCN2CCCC2)cc1.Cl,-5.44
9,CC1CCc2ccccc2N1C(=N)N(C)C.Cl (stereo not drawn),3.44
10,O=C1CN(c2nnnn2-c2ccccc2)CCN1,-6.89
11,COc1ccc(-n2c(Cc3cccc([N+](=O)[O-])c3)nc3ccccc3c2=O)cc1,-69.4
12,Cc1cn2c(N)c(/C=C3\C=Nc4ccccc43)c(=O)nc2s1,2.43
13,O=C(Nc1ccc(Cl)c(Cl)c1)Nc1cc(S(=O)(=O)N2CCOCC2)ccc1N1CCCC1,-16.6
14,Cn1c(=O)[nH]c(=O)c2c1nc(SCCO)n2CCCc1ccccc1,-4.68
15,CCCn1c2ccccc2c2cnn(CC(=O)N(CC)CC)c(=O)c21,-2.37
16,COc1ccc(CN2CCC(C(=O)Nc3ccc(Oc4cccnc4)cc3)CC2)cc1,-69.3
17,Cl.O=C(/C=C/c1ccccc1)N1CCN(CC(O)COc2ccccc2)CC1 (stereo not drawn),-69.7
18,Cc1ccc(SCC(=O)NC(=O)NCCC(C)C)c(C)c1,-1.09
19,CCc1cccc(C)c1NS(=O)(=O)c1cc(Br)cnc1N,8.34
20,O=C(CSc1nnc(CNc2ccc(F)cc2)o1)N1CCN(C(=O)c2ccco2)CC1,-50.8
21,CC(C)c1ccc(OCc2cccc(C(=O)N/N=C/c3cccnc3)c2)cc1,-5.29
